The results in this text go back to PubChem BioAssay (EPA / NIEHS).

SMILES strings stand for the structures. Where “and” joins values, the source holds several entries; their conditions need not be identical. Identical values can stand only once. Results filed as inconclusive are left out. Some compounds were tested as several samples or in several runs, with calls that do not always agree. Calls of active or inactive are those of the source. The calls were made as follows: active = hit-call score of the fitted dose curve at least 0.9, where 1 is the maximum; inconclusive = response in the unintended direction; inactive = score below 0.9.

Assay [1] concerns the target Estrogen receptor (Homo sapiens) + Estrogen receptor beta (Homo sapiens) (UniProt P03372+Q92731). Briefly: OT_ER_ERaERb_1440: Odyssey Thera (OT) 24-hour HEK293T Protein-Complementation Assay for Estrogen Receptor-alpha/-beta Homodimer (AID 2283356).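 Also: heteromer of ER alpha and ER beta binding domains; hits raise reporter fluorescence and both agonists and antagonists give an increase.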 Put shortly:
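HEK293T stably expressing a PCA of ER alpha LBD (aa 310-547) and ER beta LBD (aa 263-489). After 24 h compound exposure, mean fluorescence intensity in nucleus (agonists) or nucleus and cytoplasm (antagonists) measured by laser scanning cytometry versus vehicle.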

The target of assay [2] is Estrogen receptor beta (Homo sapiens) (UniProt Q92731). Briefly: OT_ER_ERbERb_0480: Odyssey Thera (OT) 8-hour HEK293T Protein-Complementation Assay for Estrogen Receptor-beta/-beta Homodimer (AID 2283357).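 Also: active means signal gain over DMSO baseline.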 Put shortly: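 ER-beta LBD homodimer PCA stably expressed in HEK293T; 8 h compound exposure, then formaldehyde fixation and Draq5 staining. Gain in nuclear/cytoplasmic fluorescence intensity versus DMSO vehicle, read on laser scanning cytometer.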

The target of assay [3] is Nuclear receptor subfamily 1 group I member 2 (Homo sapiens) (UniProt O75469). The experiment in a line: NVS_NR_hPXR: NovaScreen (NVS) Nuclear Receptor Binding Assay for human Pregnane X Receptor (PXR) (AID 2283365).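 Also: a drop in FRET signal versus DMSO baseline means the compound binds.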 Put shortly: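 Cell-free TR-FRET binding assay with extracted human PXR protein, read 2 h after dosing. Primary screen run in duplicate at 25 uM, actives followed in concentration series; loss of signal fitted against DMSO baseline.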

Assay [4] addresses rat Androgen Receptor (AR), Ar (gene 24208) (UniProt P15207). The experiment in a line: NVS_NR_rAR: NovaScreen (NVS) Nuclear Receptor Binding Assay for rat Androgen Receptor (AR) (AID 2283366). Put shortly:
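Actives from a duplicate single-concentration (25 uM) primary run went on to concentration series. Displacement of radioligand was counted by filtration and scintillation, 18 h post-dose, using prostate extracts from testosterone-pretreated rats, with DMSO as baseline.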

Assay [5] deals with human Peroxisome Proliferator-activated Receptor alpha (PPARa), PPARA (gene 5465) (UniProt Q07869). Briefly: NVS_NR_hPPARa: NovaScreen (NVS) Nuclear Receptor Binding Assay for human Peroxisome Proliferator-activated Receptor alpha (PPARa) (AID 2283359).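 Also: activity means loss of TR-FRET signal versus DMSO baseline.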 The essentials:
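Loss of TR-FRET binding signal relative to DMSO was measured 1 h after chemical addition to extracted receptor protein. Chemicals were first tested in duplicate at 25 uM, and actives were followed up in concentration series.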

For assay [6], the target named is Retinoic acid receptor alpha (Homo sapiens) (UniProt P10276). Briefly: NVS_NR_hRARa_Agonist: NovaScreen (NVS) Nuclear Receptor Binding Assay for human Retinoic Acid Alpha Receptor Agonism (RAR) (AID 2283361). Put shortly:
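Agonist-mode TR-FRET binding format using extracted protein, measured at 2 h post-dosing. Initial duplicate single-point screen at 25 uM preceded concentration series for actives; activity was normalized to DMSO baseline.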

Assay [7] concerns the target guinea pig Sigma Receptor, Non-selective Binding, SIGMAR1 (gene 100135589) (UniProt Q60492). Briefly: NVS_OR_gSIGMA_NonSelective: NovaScreen (NVS) Nuclear Receptor Binding Assay for guinea pig Sigma Receptor, Non-selective Binding (AID 2283367). Put shortly:
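Guinea pig brain membrane sigma sites were labelled with a radioligand, and bound radioactivity was counted after filtration 1 h post-dose. Compounds were screened at 25 uM in duplicate, then retested as concentration series when active.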

Assay [8] has as its target Retinoic acid receptor alpha (Homo sapiens) (UniProt P10276). Briefly: NVS_NR_hRAR_Antagonist: NovaScreen (NVS) Nuclear Receptor Binding Assay for human Retinoic Acid Alpha Receptor Antagonism (RAR) (AID 2283358). Put shortly: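 RARalpha antagonism was read by TR-FRET as loss of binding signal versus DMSO, 2 h after chemical addition, in a biochemical format. Single-concentration duplicates (25 uM) were run first, and actives were retested in concentration series.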

For assay [9], the target named is human Adenosine Transporter (Adot), SLC29A1 (gene 2030) (UniProt Q99808). The experiment in a line: NVS_TR_hAdoT: NovaScreen (NVS) Transporter Assay for human Adenosine Transporter (Adot) (AID 2283368). Put shortly: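 Binding displacement on U937 extracted protein, read 1 h post-dose by filtration and scintillation counting. Primary duplicate test at 25 uM, then singleton concentration series with 50 uM top; DMSO baseline.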
Sequence of human Adenosine Transporter (Adot), SLC29A1 (gene 2030) (Q99808 whole entry, looked up): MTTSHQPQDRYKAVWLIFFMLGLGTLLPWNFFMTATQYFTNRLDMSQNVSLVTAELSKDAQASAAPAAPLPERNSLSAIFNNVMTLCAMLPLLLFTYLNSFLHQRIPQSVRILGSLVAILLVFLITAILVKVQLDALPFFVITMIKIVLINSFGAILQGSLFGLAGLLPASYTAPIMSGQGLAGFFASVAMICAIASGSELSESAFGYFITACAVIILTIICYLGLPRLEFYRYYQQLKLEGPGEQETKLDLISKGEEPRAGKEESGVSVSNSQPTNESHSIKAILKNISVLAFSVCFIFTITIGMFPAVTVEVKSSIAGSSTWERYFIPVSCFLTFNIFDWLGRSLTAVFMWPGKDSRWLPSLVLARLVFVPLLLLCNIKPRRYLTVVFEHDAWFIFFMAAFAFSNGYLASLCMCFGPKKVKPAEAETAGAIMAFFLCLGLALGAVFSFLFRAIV

Sequence of Estrogen receptor beta (Homo sapiens) (Q92731 whole entry, looked up, the tested form may be a part): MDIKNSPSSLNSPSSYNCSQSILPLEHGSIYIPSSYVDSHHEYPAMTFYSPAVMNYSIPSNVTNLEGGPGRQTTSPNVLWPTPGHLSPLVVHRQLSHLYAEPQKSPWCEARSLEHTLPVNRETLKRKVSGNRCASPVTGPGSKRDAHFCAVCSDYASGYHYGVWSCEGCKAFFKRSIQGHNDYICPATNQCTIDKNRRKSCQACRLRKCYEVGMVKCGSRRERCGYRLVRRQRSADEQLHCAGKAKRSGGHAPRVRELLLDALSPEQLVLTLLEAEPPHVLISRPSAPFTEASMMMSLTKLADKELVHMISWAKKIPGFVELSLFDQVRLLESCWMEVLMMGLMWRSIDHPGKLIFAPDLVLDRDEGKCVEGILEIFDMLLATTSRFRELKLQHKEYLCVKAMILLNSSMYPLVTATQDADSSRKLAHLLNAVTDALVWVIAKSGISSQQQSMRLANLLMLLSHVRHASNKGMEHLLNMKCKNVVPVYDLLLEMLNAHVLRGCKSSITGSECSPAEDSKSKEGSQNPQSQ
Sequence of Retinoic acid receptor alpha (Homo sapiens) (P10276 whole entry, looked up): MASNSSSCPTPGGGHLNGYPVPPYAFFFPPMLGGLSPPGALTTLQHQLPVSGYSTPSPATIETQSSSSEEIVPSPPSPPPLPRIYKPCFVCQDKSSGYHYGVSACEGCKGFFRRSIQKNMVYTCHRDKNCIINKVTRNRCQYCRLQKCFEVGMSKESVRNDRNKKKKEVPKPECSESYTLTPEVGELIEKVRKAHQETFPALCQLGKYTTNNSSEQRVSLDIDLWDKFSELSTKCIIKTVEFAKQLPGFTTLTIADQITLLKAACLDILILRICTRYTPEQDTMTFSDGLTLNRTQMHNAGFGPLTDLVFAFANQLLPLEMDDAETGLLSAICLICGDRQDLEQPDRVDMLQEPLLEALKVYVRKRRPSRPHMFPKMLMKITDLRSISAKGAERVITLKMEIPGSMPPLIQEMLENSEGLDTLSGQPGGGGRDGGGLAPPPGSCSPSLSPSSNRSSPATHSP
Sequence of rat Androgen Receptor (AR), Ar (gene 24208) (P15207 whole entry, looked up): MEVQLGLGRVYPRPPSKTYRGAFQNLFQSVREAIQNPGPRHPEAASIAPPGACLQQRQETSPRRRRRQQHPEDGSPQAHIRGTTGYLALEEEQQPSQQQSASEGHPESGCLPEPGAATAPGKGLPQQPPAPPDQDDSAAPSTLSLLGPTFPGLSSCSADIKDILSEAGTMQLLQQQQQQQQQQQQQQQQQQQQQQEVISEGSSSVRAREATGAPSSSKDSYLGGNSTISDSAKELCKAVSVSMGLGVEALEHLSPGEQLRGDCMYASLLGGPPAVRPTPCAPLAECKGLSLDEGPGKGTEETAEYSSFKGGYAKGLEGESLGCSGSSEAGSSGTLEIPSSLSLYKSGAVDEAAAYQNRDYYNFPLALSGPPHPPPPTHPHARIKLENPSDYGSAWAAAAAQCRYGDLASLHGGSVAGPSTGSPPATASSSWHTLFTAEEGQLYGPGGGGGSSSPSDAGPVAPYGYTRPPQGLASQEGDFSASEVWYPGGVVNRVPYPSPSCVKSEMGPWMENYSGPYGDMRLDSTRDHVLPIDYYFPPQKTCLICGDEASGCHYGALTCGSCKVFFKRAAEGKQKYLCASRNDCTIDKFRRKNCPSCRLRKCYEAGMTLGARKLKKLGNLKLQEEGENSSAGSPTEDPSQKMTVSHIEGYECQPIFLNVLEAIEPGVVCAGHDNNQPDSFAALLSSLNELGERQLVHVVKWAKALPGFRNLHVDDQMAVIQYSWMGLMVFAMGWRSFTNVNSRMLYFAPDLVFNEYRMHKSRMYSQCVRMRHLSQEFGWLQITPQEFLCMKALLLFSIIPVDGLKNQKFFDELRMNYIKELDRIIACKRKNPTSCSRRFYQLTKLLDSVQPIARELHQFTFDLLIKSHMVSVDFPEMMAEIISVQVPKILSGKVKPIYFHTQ
Sequence of Nuclear receptor subfamily 1 group I member 2 (Homo sapiens) (O75469 whole entry, looked up): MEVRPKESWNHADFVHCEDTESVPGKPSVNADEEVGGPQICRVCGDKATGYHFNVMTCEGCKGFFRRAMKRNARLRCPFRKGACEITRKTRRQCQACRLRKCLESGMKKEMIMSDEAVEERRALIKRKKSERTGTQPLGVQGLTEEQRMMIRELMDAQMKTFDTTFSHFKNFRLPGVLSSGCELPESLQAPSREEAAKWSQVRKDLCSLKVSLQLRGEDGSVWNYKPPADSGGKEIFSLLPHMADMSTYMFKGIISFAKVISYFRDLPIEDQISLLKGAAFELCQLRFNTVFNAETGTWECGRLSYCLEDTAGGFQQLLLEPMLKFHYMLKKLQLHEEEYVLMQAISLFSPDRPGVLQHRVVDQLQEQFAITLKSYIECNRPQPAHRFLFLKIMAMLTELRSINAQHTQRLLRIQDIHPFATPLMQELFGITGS
Sequence of Estrogen receptor (Homo sapiens) + Estrogen receptor beta (Homo sapiens) (P03372 whole entry, looked up, the tested form may be a part): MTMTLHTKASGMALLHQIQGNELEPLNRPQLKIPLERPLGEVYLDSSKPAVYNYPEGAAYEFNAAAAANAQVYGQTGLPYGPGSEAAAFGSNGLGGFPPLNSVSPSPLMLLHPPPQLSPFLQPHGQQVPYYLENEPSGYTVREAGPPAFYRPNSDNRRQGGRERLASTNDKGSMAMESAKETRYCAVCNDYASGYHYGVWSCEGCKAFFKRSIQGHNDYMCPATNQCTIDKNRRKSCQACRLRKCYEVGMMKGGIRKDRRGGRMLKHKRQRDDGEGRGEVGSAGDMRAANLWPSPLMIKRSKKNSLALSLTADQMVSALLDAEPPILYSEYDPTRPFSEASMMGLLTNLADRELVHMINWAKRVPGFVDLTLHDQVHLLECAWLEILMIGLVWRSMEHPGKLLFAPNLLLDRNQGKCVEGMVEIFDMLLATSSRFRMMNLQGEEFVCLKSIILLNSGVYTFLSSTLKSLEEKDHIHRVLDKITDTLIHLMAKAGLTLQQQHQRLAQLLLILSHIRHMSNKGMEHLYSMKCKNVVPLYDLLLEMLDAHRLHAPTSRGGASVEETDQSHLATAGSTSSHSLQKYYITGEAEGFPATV
Sequence of Estrogen receptor (Homo sapiens) + Estrogen receptor beta (Homo sapiens) (Q92731 whole entry, looked up, the tested form may be a part): as the sequence (Q92731 whole entry, looked up, the tested form may be a part) above
Sequence of human Peroxisome Proliferator-activated Receptor alpha (PPARa), PPARA (gene 5465) (Q07869 whole entry, looked up): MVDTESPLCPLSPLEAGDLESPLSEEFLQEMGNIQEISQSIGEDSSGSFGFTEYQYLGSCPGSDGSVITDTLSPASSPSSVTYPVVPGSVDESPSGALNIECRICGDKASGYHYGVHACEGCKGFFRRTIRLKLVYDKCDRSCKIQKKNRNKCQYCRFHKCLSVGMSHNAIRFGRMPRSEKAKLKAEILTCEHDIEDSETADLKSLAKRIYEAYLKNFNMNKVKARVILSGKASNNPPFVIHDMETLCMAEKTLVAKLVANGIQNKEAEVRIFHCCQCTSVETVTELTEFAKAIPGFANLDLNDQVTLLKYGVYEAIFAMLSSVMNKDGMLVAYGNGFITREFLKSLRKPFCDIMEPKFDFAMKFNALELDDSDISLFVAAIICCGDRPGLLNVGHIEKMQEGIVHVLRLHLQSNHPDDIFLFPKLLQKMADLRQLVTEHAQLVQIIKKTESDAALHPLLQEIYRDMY
Sequence of guinea pig Sigma Receptor, Non-selective Binding, SIGMAR1 (gene 100135589) (Q60492 whole entry, looked up): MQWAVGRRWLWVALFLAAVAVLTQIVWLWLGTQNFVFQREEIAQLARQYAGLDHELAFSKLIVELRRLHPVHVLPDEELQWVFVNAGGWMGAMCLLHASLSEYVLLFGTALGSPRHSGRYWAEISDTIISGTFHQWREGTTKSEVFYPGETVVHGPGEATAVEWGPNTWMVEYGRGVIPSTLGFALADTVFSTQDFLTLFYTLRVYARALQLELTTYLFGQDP

Regarding `O=C(O)c1ccccc1C(c1ccc(O)cc1)c1ccc(O)cc1`, the result in [1], in [2], in assay [3] and in [4] was inactive.
`OC1CCC(C2CCCCC2)CC1` (stereo unspecified): the AC50 in [2] is 25.6 µM (active) and 31.9 µM (active) and 26.9 µM (active); in [7], 25 µM (active). The compound was classed as inactive in assay [2], in assay [5] and in assay [6].
`Oc1cccc(O)c1`: the result in assay [2] was inactive.
On the same count and under the same terms, the value for `CCCCC(CC)COC(=O)CCCCC(=O)OCc1ccccc1` (stereo unspecified) was “inactive”.
Regarding `Cc1cc(CCN2CCN(c3nsc4ccccc34)CC2)cc2c1NC(=O)CC2(C)C`, in assay [2], the call was inactive.
Still for that read-out and setting: the same measure for `CC(=O)CC(C)(C)O`: “inactive”.
As for `O=C(O)Cc1cc(I)c(Oc2cc(I)c(O)c(I)c2)c(I)c1`, the compound was called inactive in assay [2], in assay [8], in assay [5] and in assay [9].
On to `CCCCCCCCCCCCN1CCCC1=O`, for which the outcome in [2] was inactive.
Still for that read-out and setting: the same measure for `COc1ccc([N+](=O)[O-])cc1N`: “inactive”; for `CCCCCCCCCCCCCCCS(=O)(=O)Oc1ccccc1`: “inactive”; for `C=C(C)C(=O)OCCC(F)(F)C(F)(F)C(F)(F)C(F)(F)C(F)(F)C(F)(F)F`: “inactive”.

Usually AC50 stands for the concentration at which the activity in the assay is half-maximal.
